Source: PubChem
The list is not random: actives were taken first. Their share in the collection is about 3.1%.
IkB sig inh: IkB Signaling; ABC-DLBCL IkBa-CBG/CBR dual luciferase ratio, 4 h; response scale: scaled: untreated 0%, proteasome inhibitor 100%; actives 0.04% (n = 110,000); Potency, µM (top dose mostly 57.1 µM), without a hit: top-dose IkBa stabilization activation; active = well fitted curve in the direction sought with a large enough effect in the signal ratio, not every such curve was filed as active; inconclusive = small, poorly fitted or top-dose-only effect, or a change in a side signal; the % refers to the signal ratio;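 also: the direction sought is a rising ratio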
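Curves were fitted separately to fusion (green), unfused (red) and ratio luminescence, then classed by r2, magnitude and activity. Cells: OCI-Ly3, 4 h compound plus doxycycline at 37C; 10 uM MG-132 defined full response.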
Peg3 imprint: qHTS Assay for Compounds that Induce Erasure of Genomic Imprints; mouse ES Peg3-LacZ reporter, beta-gal luminescence, 40 h; Potency, µM (highest dose often 60.7 µM), for the others: top-dose activity change, positive = activation, hits mostly activators; actives 0.02% (n = 110,000); AID 1948, 2009
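Each well holds 300 Peg3LacZ-Neo (maternal) female ES cells incubated 40 h at 37C, 5% CO2. LacZ is measured by BetaGlo luminescence, with AC50 and maximum efficacy derived from dose-response curves.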
TSHR ag: qHTS Assay for Agonists of the Thyroid Stimulating Hormone Receptor; Thyrotropin receptor (Homo sapiens), P16473; HEK293-CNG-TSHR cells (CNG channel as cAMP sensor), membrane potential dye, cAMP; Potency, µM (doses to about 57.1 µM), for inactives: at the highest dose activation, most hits filed as activators; actives 0.48% (n = 73,000); active = well fitted activation curve with a large enough effect in the main read-out, with a control signal flat, not every such curve was filed as active; inconclusive = small, poorly fitted or top-dose-only effect, or a change in a side signal; inactive = no such curve, though single readings can be large or run the other way; % of control where 0% means no effect;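 also: the control signal comes from parental cells without the receptor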
Target sequence (P16473 whole entry, looked up): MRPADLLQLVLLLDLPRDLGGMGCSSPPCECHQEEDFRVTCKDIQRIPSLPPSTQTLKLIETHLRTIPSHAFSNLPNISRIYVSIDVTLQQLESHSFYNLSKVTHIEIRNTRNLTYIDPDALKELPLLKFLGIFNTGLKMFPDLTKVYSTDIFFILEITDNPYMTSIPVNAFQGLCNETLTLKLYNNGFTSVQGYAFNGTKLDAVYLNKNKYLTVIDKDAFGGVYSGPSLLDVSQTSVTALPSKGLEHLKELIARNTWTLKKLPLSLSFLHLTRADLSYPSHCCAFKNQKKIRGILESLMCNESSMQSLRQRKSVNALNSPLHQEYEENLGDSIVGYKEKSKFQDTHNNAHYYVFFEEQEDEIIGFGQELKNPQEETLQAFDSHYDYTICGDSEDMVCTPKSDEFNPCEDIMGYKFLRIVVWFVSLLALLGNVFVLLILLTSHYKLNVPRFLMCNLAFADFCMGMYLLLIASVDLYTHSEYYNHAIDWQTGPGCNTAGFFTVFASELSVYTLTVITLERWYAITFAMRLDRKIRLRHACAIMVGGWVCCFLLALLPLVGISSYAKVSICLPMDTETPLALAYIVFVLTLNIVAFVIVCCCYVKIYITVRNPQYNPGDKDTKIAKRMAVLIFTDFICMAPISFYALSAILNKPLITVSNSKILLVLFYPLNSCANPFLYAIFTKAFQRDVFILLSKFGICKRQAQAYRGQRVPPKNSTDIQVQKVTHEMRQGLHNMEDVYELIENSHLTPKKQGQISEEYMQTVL
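HEK 293 cells stably expressing TSHR and a modified CNG channel, with CNG-only parental cells as counterscreen, were preloaded 60 min at room temperature with membrane potential dye containing 100 uM RO 20-1724. Compound exposure was 30 min, and depolarization was read as fluorescence at 590 nm.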
p53ts 39C kill: qHTS Screen for Compounds that Selectively Target Cancer Cells with p53 Mutations: Cytotoxicity of p53ts Cells at the Nonpermissive Temperature. AID 902, 2007. Potency, µM (top dose mostly 46.1 µM), for the others: at the top dose activity change, negative = cell killing, actives largely listed as cytotoxic. actives 1.5% (n = 130,000). H1299-p53A138V viability at 39C, ATP luminescence, 24 h; also: % is scaled to controls: 0 for no effect and ±100 for the full control effect; nearly all actives have a fitted effect of over 55% in size
p53ts 32C tox: qHTS Screen for Compounds that Selectively Target Cancer Cells with p53 Mutations: Cytotoxicity of p53ts Cells at the Permissive Temperature. H1299-p53A138V at 32C, ATP luminescence viability, 24 h. Potency, µM (series often up to 46.1 µM), inactives show at the highest dose activity change, negative = cytotoxicity, hits mostly cytotoxic. actives 0.93% (n = 130,000). AID 924, 2007;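 also: 0% = DMSO and -100% = full killing by reference compound; nearly all actives have a fitted effect of over 55% in size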
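Viability by ATPlite luminescence after 24 h compound treatment (up to 46 uM) at the permissive 32C. Cells are H1299 carrying p53 A138V. Scale runs from DMSO basal to 100 uM tamoxifen as full kill; AC50 from Hill fits.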
HEK293 cAMP cs: qHTS Assay for Agonists of the Thyroid Stimulating Hormone Receptor: Activators of Intracellular cAMP Concentrations in Parental HEK 293; parental HEK293 CNG cAMP sensor, membrane potential fluorescence; Potency, µM (series often up to 57.1 µM), for the others: at the top dose activation, usual class: activators; actives 2.5% (n = 73,000); also: % of control where 0% means no effect; nearly all actives have a fitted effect of over 55% in size
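Parental HEK 293 cells stably expressing a modified CNG channel (no TSHR) report cAMP rise as membrane depolarization. Membrane potential dye with 100 uM RO 20-1724 was loaded for 60 min at room temperature, then compound added for 30 min; fluorescence read at 590 nm.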
Numbers without * were called inactive; u = inconclusive; x = no result given; [ ] = remark or other dose. Unless noted, calls follow the shape of the dose curve; as a rule, active = well fitted curve in the direction sought with a large enough effect; inconclusive = small, poorly fitted or top-dose-only effect, or another doubt; inactive = no such curve, though single readings can be large; an effect the other way counts as inactive or inconclusive. Potency is read from the fitted curve at half-maximal effect.

SMILES	IkB sig inh	Peg3 imprint	TSHR ag	p53ts 39C kill	p53ts 32C tox	HEK293 cAMP cs
CN(C)C(=O)c1ccc(-c2nc(-n3ccnc3)c3ccccc3n2)cc1	-0.3%[11.4 µM]	-63.6%	-0.5%	10µM*	7.94µM*	9.0%
Cc1cccc(OCc2nc(C#N)c(N3CC(C)CC(C)C3)o2)c1 (stereo not drawn)	5.6%	-18.9%	u	-2.0%	-4.3%	6.31µM*
COc1cc(S(=O)(=O)n2ccnc2C(C)C)ccc1Br	1.3%	8.8%[10.9 µM]	x	-13.9%	-11.2%	x
CC(C)OCCCNC(=O)c1cc2c(-c3ccc(Cl)cc3)nn(C)c2s1	u	-7.5%[10.9 µM]	x	-11.9%	-7.2%	x
CCOc1ccc(C(=O)Nc2nnn(CC)n2)cc1	-1.8%	-79.9%	0.5%	12.6µM*	10µM*	4.2%
O=C(COC(=O)C12CC3CC(CC(O)(C3)C1)C2)NC(=O)NCc1ccco1	0.7%	5.7%	-9.1%	-0.5%	1.9%	2.3%
Cc1cc(C)n2nc(SCc3ncc(-c4ccccc4)o3)nc2n1	-0.2%	-19.8%	9.7%	-4.0%	-2.2%	15.2%
CC(C)c1ccc(S(=O)(=O)c2nnn3c2nc(NC2CCCC2)c2sccc23)cc1	-3.1%	-16.1%[10.9 µM]	x	-22.6%	8.0%	x
C=CC(C1=CC(=O)C(OC)=CC1=O)c1ccccc1 (stereo not drawn)	x	-49.8%	x	99.9%	12.6µM*	x
CC(C)(C)n1nnnc1C(c1ccccc1F)N(Cc1ccco1)CC1CCCO1 (stereo not drawn)	u	-13.9%	u	-3.7%	8.1%	12.6µM*
Cn1c(=O)c2cc(C(=O)NC3CCCCCC3)sc2c2ccccc21	0.7%	-9.6%[10.9 µM]	x	7.94µM*	u	x
Cc1cc(O)cc(=O)n1Cc1ccco1	1.1%	1.4%	8.2%	2.0%	-0.2%	-1.1%
COc1ccc(-n2nc3cc(C)c(N)c(Br)c3n2)cc1	u	-28.4%	-11.1%	12.6µM*	12.6µM*	-4.4%
COc1ccccc1NC(=O)c1ccc2oc(=O)c(S(=O)(=O)c3ccccc3)cc2c1	u	-12.3%[10.9 µM]	x	-14.0%	-8.1%	x
COc1ccccc1CNC(=O)Cn1c(=O)nc(-c2ccccc2)c2ccccc21	u	8.3%[10.9 µM]	x	3.2%	-0.1%	x
Cc1ccc(S(=O)(=O)N2CCN(C(=O)CN3CCOCC3)C2c2ccccc2)cc1 (stereo not drawn)	2.0%	4.9%	u	-12.5%	-5.6%	20µM*
CCC(C(=O)NCc1ccccc1)n1ncn2c(cc3occc32)c1=O (stereo not drawn)	u	-3.9%[10.9 µM]	x	8.5%	-4.4%	x
O=C(c1ccccc1OCc1ccccc1Br)N1CCN(c2ncccn2)CC1	-0.1%	0.1%	u	10.9%	30.1%	15.8µM*
Cc1ccc(C)c(N2CCN(C(=O)c3cc4cc5ccc(C)cc5nc4s3)CC2)c1	u	-2.0%[10.9 µM]	x	-11.4%	0.2%	x
COCCCNc1ncnc2c1cnn2-c1ccc(C)cc1C	-3.6%	-1.1%	-5.6%	-1.7%	-5.5%	-5.7%
CCCCOC(=O)c1ccc(NC(=O)c2sc3nc(C)cc(C)c3c2N)cc1	u	-11.8%[10.9 µM]	x	u	15.8µM*	x
COc1ccc(OC)c(CNC(=O)c2cc3c(-c4ccc(OC)c(OC)c4)nn(C)c3s2)c1	u	-4.0%[10.9 µM]	x	23.1%	2.8%	x
CC(C)n1c(C(=O)OCC(=O)NCc2ccc3c(c2)OCO3)cc2sccc21	u	-14.2%	u	-4.5%	-2.1%	7.94µM*
Cc1ccsc1-c1nc(CSCC(=O)NCc2ccc3c(c2)OCO3)c(C)o1	u	-12.3%	20µM*	-14.9%	5.3%	19.6%
CN(C)CCNC(=O)C1CCN(Cc2cc3ccccc3n2Cc2ccccc2)CC1	-2.0%	-9.0%[10.9 µM]	x	12.6µM*	u	x
SMILES	IkB sig inh	Peg3 imprint	TSHR ag	p53ts 39C kill	p53ts 32C tox	HEK293 cAMP cs
COc1ccc(NC(=O)CCn2cnc3onc(-c4ccc(F)cc4)c3c2=O)cc1OC	-1.0%	u	x	-6.9%	1.4%	x
COc1ccc(C(C)=O)cc1CSc1nc(Nc2ccc(F)c(F)c2)c2ccccc2n1	0.3%	-6.4%[10.9 µM]	x	-19.6%	3.2%	x
C=CCn1c(SCc2nc3ccccc3c(=O)[nH]2)nnc1-c1cc2cc(Cl)ccc2o1	0.9%	-17.6%	u	5.3%	5.4%	31.6µM*
COc1cc(NC(=O)CCS(=O)(=O)c2nc(-c3cccs3)cc(C(F)(F)F)n2)cc(OC)c1OC	u	-7.9%[10.9 µM]	x	12.6µM*	-19.4%	x
O=C(Nc1ccc2c(c1)OCO2)c1ccc(Br)s1	u	-45.6%	-3.9%	u	12.6µM*	-3.0%
Cc1cc2c(cc3c(SCc4ccc(Cl)cc4)nnc(C)n32)o1	-1.4%	-12.6%[10.9 µM]	x	10µM*	-10.2%	x
Nc1cccc(-c2nc3ccc(N)cc3s2)c1	u	-90.4%	-7.7%	3.16µM*	3.16µM*	-5.7%
Cc1c(Cl)cccc1NC(=O)CN1C(=O)COc2ccc(S(=O)(=O)N3CCOCC3)cc21	0.7%	-17.7%[10.9 µM]	x	-5.9%	3.7%	x
COC(=O)c1ccc(Oc2nc3c(c(=O)n(C)c(=O)n3C)n2CCC(C)C)cc1	1.2%	3.1%	u	12.6%	5.1%	15.8µM*
CCOC(=O)c1ccc(Oc2nc(NC(C)(C)C)nc(N(C)C)n2)cc1	u	-27.5%	u	10.3%	5.4%	25.1µM*
O=C(O)CCC/C=C\C[C@H]1[C@@H](/C=C\[C@@H](O)C2Cc3ccccc3C2)[C@H](F)C[C@H]1O	1.1%	x	6.5%	x	x	-6.4%
CCOc1ccc(-c2cc3c(=O)n(CC(=O)NCc4ccc(F)cc4)ccn3n2)cc1	0.6%	-12.8%[10.9 µM]	x	-22.3%	-18.6%	x
Cc1ccc(CNC(=O)c2cc(-c3ccc(Cl)cc3)on2)cc1	1.3%	u	x	16.4%	5.7%	x
COc1ccc(-c2nc3sc(CCNC(=O)c4cccc(C(F)(F)F)c4)c(C)n3n2)cc1	-1.2%	-19.5%[10.9 µM]	x	-13.2%	-2.4%	x
Cc1cccc(-c2nc(SCCCOc3ccc(Cl)c(C)c3)n3[nH]c(=O)cc3n2)c1	-4.2%	-4.3%[10.9 µM]	x	6.3%	-5.2%	x
CCC(=O)N1CCCc2cc(S(=O)(=O)N3CCN(c4ccccc4F)CC3)ccc21	u	-14.2%	u	8.6%	14.2%	25.1µM*
COc1cccc(-c2nc(=S)c3c(n2Cc2ccco2)CCCC3)c1	9.0%	-25.1%	u	-3.0%	4.5%	u
CCCOc1ccc(C(=O)Nc2ccc3oc(-c4ccncc4)nc3c2)cc1	2.2%	-12.6%[10.9 µM]	x	12.8%	8.4%	x
